Screening results from PubChem BioAssay.
Cy5 interf NS3h = Cy5 fluorescence quenchers or enhancers, artefact control for HCV NS3 helicase inhibitor project, biochemical, ChemBridge library, Cy5 readout; Cy5-dT15 DNA with NS3h, fluorescence interference; actives lie on both sides; signal over control mean, under 1 quenches; fluorescence interference ratio at 100 µM; 16,000 tested, 6% active; AID 720488, 2013;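 active means compound fluorescence over control fluorescence at most 0.8, a quencher, or at least a set upper limit, an enhancer; inactive means ratio between 0.8 and the set upper limit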
NS3h inh CB = HCV NS3 helicase inhibitors, primary screen, biochemical, fluorescence polarization, ChemBridge library; NS3h Cy5-dT15 DNA binding; AID 687043, 2013; 16,000 tested, 1.6% active; inhibition, % at 100 µM; Hepatitis C virus NS3 helicase;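 active means inhibition above the average over every tested compound plus 3 SD, cut at about 40% in these data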
HCV NS3h conf = HCV NS3 helicase inhibitors, retest, confirmation, biochemical, fluorescence polarization, ChemBridge library | shares compounds with NS3h inh CB | NS3h binding to Cy5-dT15 DNA | inhibition, % at 100 µM | 240 tested, 20% active;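 active means percent inhibition of 50% or more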
SSB-DNA FP CB = E. coli SSB-DNA binding inhibitors, counter-screen for HCV NS3 helicase inhibitor project, biochemical, fluorescence polarization, selected ChemBridge compounds | E. coli SSB binding Cy5-dT15 | shares compounds with NS3h inh CB | 240 tested, 40% active | inhibition, % at 100 µM;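 active means inhibition of at least 50%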;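 further: displacers lower Cy5 polarization so higher inhibition means more SSB displaced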
Target sequence (P0AGE0 whole entry, looked up): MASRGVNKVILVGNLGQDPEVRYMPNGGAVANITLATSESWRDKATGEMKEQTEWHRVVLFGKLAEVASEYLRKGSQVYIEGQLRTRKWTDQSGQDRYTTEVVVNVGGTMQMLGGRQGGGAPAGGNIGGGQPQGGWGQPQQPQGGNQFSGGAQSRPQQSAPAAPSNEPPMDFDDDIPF
Cy5 SSB fluor CB = Cy5 fluorescence interference with SSB-bound oligo, artefact control for HCV NS3 helicase inhibitor project, biochemical, E. coli SSB, selected ChemBridge compounds; shares compounds with NS3h inh CB; Cy5-dT15/E. coli SSB fluorescence interference; actives lie on both sides; fluorescence interference ratio at 100 µM; 240 tested, 8% active;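 active means fluorescence interference ratio at or above 1.2, signal boosting, or at or below 0.8, signal quenching; inactive means ratio between 0.8 and 1.2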
Cy5 interf conf = Cy5-DNA-NS3h complex fluorescence interference, confirmation, artefact control for HCV NS3 helicase inhibitor project, biochemical, ChemBridge library; shares compounds with NS3h inh CB; Cy5-dT15 DNA/NS3h fluorescence interference counterscreen; fluorescence interference ratio at 100 µM, hits read low; 240 tested, 44% active;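 active means fluorescence interference ratio at or below 0.8 quencher or at or above a set limitenhancer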
Numbers stand for hits; 0 = inactive; - = not tested or not shown. In the library only some 6.8% were active in any assay of this set; here they are far more common.

SMILES	Cy5 interf NS3h	NS3h inh CB	HCV NS3h conf	SSB-DNA FP CB	Cy5 SSB fluor CB	Cy5 interf conf
Cc1ccc(OCC(=O)N2CCC(Cc3ccccc3)CC2)c(C)c1	0	0	-	-	-	-
CCCOc1cccc(C(=O)Nc2ccc(I)cc2Cl)c1	0	0	-	-	-	-
CC1CCN(c2cccc3c2C(=O)c2ccccc2C3=O)CC1	0	0	-	-	-	-
COc1cc(/C=C2/SC(=S)NC2=O)ccc1OC(=O)c1ccccc1Br	0	42.0	0	0	0	0.776
Cc1ccc(S(=O)(=O)n2cc(C=C3C(=O)NC(=S)NC3=O)c3ccccc32)cc1	0	61	0	82	0	0
CCC(=O)Nc1ccc(N2CCN(C(C)=O)CC2)cc1	0	0	-	-	-	-
O=C1/C(=C\c2ccsc2)SC(=S)N1Cc1ccccc1	0	0	-	-	-	-
CCOc1ccc(NC(=S)NC(=O)c2ccc(OC)cc2)c([N+](=O)[O-])c1	0	0	-	-	-	-
O=C1C(=Cc2ccccc2F)C(=O)c2ccccc21	0	61	0	0	0	0.74
O=C1NC(=O)N(c2cccc(F)c2)C(=O)/C1=C/c1ccc(OCc2cccc(C(=O)O)c2)cc1	0	41	0	0	0	0.75
O=C1NN(c2ccccc2)C(=O)/C1=C/c1ccc([N+](=O)[O-])o1	0.77	82	52	117	0	0
O=C(Nc1ccc(Cl)c(Cl)c1)Nc1nnc(SCc2ccccc2)s1	0	0	-	-	-	-
CN1C(=O)C(=Cc2ccc(-c3ccc(Cl)c(C(=O)O)c3)o2)C(=O)N(C)C1=O	0	0	-	-	-	-
O=C(Nc1ccccc1Br)C1CN(S(=O)(=O)c2ccccc2)CCN1S(=O)(=O)c1ccccc1 (stereo not given)	0	0	-	-	-	-
COc1ccccc1NC(=O)c1ccc(C)o1	0	0	-	-	-	-
Cc1cc2sc3ccccc3c(=O)c2cc1O	0	0	-	-	-	-
O=C(NCCC12CC3CC(CC(C3)C1)C2)Nc1ccccc1	0	0	-	-	-	-
CC(Sc1nnc(-c2cccnc2)o1)C(=O)c1ccccc1 (stereo not given)	0	0	-	-	-	-
CCOc1ccc2sc(C=NCCc3ccccc3)c(O)c2c1	0	0	-	-	-	-
COc1ccc(C(=O)NCCNc2ccc([N+](=O)[O-])cc2)cc1OC	0	0	0	0	0	0.72
CC(C)C(=O)Nc1ccc(O)cc1C(=O)O	0	0	-	-	-	-
O=c1c2c(nc3cc(-c4cccs4)[nH]n13)CCS2	0	60.3	0	0	0	0
CC1CCCC(C)N1C(=O)c1nn2c(c1Cl)NC(c1cccs1)CC2C(F)(F)F (stereo not given)	0	0	-	-	-	-
COc1ccc(CCNC(=O)C(=O)NCc2ccco2)cc1	0	0	-	-	-	-
O=C(NC(=S)Nc1ccc2oc(-c3ccc(Cl)cc3)nc2c1)c1ccccc1	0	0	-	-	-	-
SMILES	Cy5 interf NS3h	NS3h inh CB	HCV NS3h conf	SSB-DNA FP CB	Cy5 SSB fluor CB	Cy5 interf conf
CCOc1cc(/C=C2\SC(=S)N(c3cccc(OC)c3)C2=O)ccc1O	0	0	-	-	-	-
CC1CCN(S(=O)(=O)c2ccc(NC(=O)c3ccc([N+](=O)[O-])cc3)cc2)CC1	0	0	-	-	-	-
O=C1C(Cl)=CC(=NS(=O)(=O)c2ccc(Cl)cc2)C(Cl)=C1Cl	0	84.6	55.2	80.6	0.769	0
Cc1ccc(C=C2C(=O)NC(=S)N(c3ccccc3Cl)C2=O)o1	0	60.2	0	78.2	0	0.794
O=C(CCN1C(=O)c2ccccc2C1=O)Nc1ccccc1C(=O)N1CCOCC1	0	0	-	-	-	-
O=C1CC(C2CCCO2)C(=O)N1c1ccc(Cl)cc1 (stereo not given)	0	0	-	-	-	-
Cc1ccc(OCCOCCOc2ccc(Cl)cc2/C=C2/SC(=S)NC2=O)cc1	0	0	-	-	-	-
CCOC(=O)c1cccc(N2C(=O)C=CC2=O)c1	0	55	0	0	0	0
CCC1=NN(C(=O)c2cccc(O)c2)C(O)(c2ccncc2)C1 (stereo not given)	0	0	-	-	-	-
O=C1NN(c2ccccc2)C(=O)/C1=C/c1ccc(Br)o1	0	94	52	107	0	0.79
O=C1NC(=Nc2ccc(O)cc2)S/C1=C\c1ccccc1	0	46	0	0	0	0
CN(C)c1ccc(NS(=O)(=O)c2ccc(N3C(=O)CCC3=O)cc2)cc1	0	49.5	0	61.2	0	0
CCOc1ccc(NC2(c3ccccc3)C(=O)c3ccccc3C2=O)cc1	0	0	-	-	-	-
CC(Sc1ccc(Cl)cc1)C(=O)NC(C)c1ccccc1 (stereo not given)	0	0	-	-	-	-
Cc1ccc(C)n1-c1ccc(CC(=O)O)cc1	0	84.9	66.9	96.4	0	0
O=C(O)CCCN1C(=O)/C(=C/c2cn(-c3ccccc3)nc2-c2cccc([N+](=O)[O-])c2)SC1=S	0	0	-	-	-	-
CS(=O)(=O)N(Cc1ccc(C(=O)NCCSc2ccccn2)cc1)c1ccccc1	0	0	-	-	-	-
CN1C=C(C(F)(F)F)C=C/C1=C(/C#N)c1nc2ccccc2s1	0	0	0	0	0	0.711
CCOc1ccc(NC(=O)C(=O)Nc2cccc(C(F)(F)F)c2)cc1	0	0	-	-	-	-
Cc1ccc(NC(=O)c2ccc(I)cc2)cc1Cl	0	0	-	-	-	-
CN1C(=O)C(=Cc2c(Cl)cccc2Cl)C(=O)N(C)C1=O	0	42.4	0	0	0	0
Cc1ccc(C(=O)NCCC(C)C)cc1[N+](=O)[O-]	0	0	-	-	-	-
CCOc1cc(OCC)cc(C(=O)Nc2ccc(F)cc2)c1	0	0	-	-	-	-
Cc1ccc([N+](=O)[O-])cc1N1C(=O)C2C3C=CC(CC3)C2C1=O (stereo not given)	0	0	-	-	-	-
CCc1ccc(CN2CCN(C(=O)CC(C)C)CC2)cc1	0	0	-	-	-	-
SMILES	Cy5 interf NS3h	NS3h inh CB	HCV NS3h conf	SSB-DNA FP CB	Cy5 SSB fluor CB	Cy5 interf conf
O=C(NC(=S)N1CCOCC1)c1ccccc1	0.403	109.9	0	0	0	0
CC(C)COc1ccc(C(=O)Nc2ccc(N3CCOCC3)cc2)cc1	0	0	-	-	-	-
O=C(C=C(O)c1ccc(Cl)cc1)C(=O)Nc1ccccc1	0	0	-	-	-	-
O=C(CSCc1cccc(Br)c1)NCCc1ccc(Cl)cc1	0	0	-	-	-	-
O=C(Nc1ccc(I)cc1Cl)c1ccc2ccccc2c1	0	0	-	-	-	-
Cc1ccccc1N1C(=O)NC(=O)/C(=C\c2ccc(OCc3cccc(C(=O)O)c3)cc2)C1=O	0	42	0	68	0	0.8
O=C(N/N=C(\C=C\c1ccccc1[N+](=O)[O-])c1ccccc1)c1ccc(O)cc1	0	0	-	-	-	-
CCC(=O)Nc1ccc(C(=O)Nc2c[nH]c(=O)[nH]c2=O)cc1	0	0	-	-	-	-
COc1ccc(-c2nnc(Nc3ccc(C)cc3)c3ccccc23)cc1	0	0	-	-	-	-
